Experimental data from PubChem BioAssay (NCATS).
Results filed as inconclusive are left out. Unmarked numbers belong to inactive results. The source made the active and inactive calls. Calls come from the whole dose curve; as a rule, active = well fitted inhibition curve with a large enough effect; inconclusive = small, poorly fitted or top-dose-only effect; inactive = no such curve, though single readings can be large or run the other way.

target: Cytochrome P450 2D6 (Homo sapiens) (UniProt P10635); assay: qHTS Assay for Inhibitors and Substrates of Cytochrome P450 2D6 (AID 891); conditions: recombinant CYP2D6, luciferin-ME EGE luminescence; series mostly up to 11.4 µM; activity change, negative = inhibition: at the top concentration;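 for activity change, negative = inhibition: luciferin methyl ether substrate demethylated by CYP2D6 with NADPH regeneration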
How it was run: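 Luminescent read-out of luciferin formed by 5 nM human CYP2D6 demethylating 30 uM Luciferin-ME EGE (Km level) over 60 min at room temperature after NADPH regeneration addition. Data normalized to full inhibition by 1.43 uM quinidine.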
% is set by controls: 0 for no effect and ±100 for the full control effect; potency is the fitted concentration of half-maximal effect.
Note: nearly all actives have a fitted effect of over 60% in size.

Cytochrome P450 2D6 (Homo sapiens), sequence (P10635 whole entry, looked up): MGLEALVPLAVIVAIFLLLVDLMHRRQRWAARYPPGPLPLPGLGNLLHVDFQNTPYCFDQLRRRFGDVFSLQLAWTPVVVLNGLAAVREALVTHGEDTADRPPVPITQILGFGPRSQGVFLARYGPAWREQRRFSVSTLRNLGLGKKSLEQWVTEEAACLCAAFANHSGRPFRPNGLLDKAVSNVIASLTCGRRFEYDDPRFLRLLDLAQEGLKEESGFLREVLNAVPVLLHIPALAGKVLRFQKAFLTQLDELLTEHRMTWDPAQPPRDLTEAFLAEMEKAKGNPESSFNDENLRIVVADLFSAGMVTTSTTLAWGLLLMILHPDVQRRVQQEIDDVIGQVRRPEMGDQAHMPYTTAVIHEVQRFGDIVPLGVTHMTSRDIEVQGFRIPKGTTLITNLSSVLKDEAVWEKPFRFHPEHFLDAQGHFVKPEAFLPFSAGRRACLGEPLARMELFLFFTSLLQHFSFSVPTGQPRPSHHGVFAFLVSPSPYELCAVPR

`COCOc1cc(OC)ccc1C(=O)/C=C\c1ccc2c(c1)OCO2` was tested, and the Potency was 3.98 µM (active).
In the case of `COC(=O)C1=C(C)N(Cc2ccccc2)C2=C(C(C)=O)C[C@@](O)(C(=O)OC)C(=O)N2C1c1ccccc1` (stereo not given in full), the Potency is reported as “inactive”.

Going from `O=Cc1ccc(OC2C=CC(C#Cc3ccccc3)OC2CO)cc1` (stereo not given) to `CCOC(=O)OCC1OC(c2ccccc2)C=CC1Oc1cccc(N(C)C)c1` (stereo not given), the “activity change, negative = inhibition” value falls from -6.94% to -11.9%.

First: CC1CCC2C(=O)N3C(CCC(C)[C@@H]3c3ccc(-c4ccco4)cc3)C(=O)N2C1c1cccc(N2CCCC2=O)c1 (stereo not given in full)
Second: CC1CCC2C(=O)N3C(CCC(C)[C@@H]3c3ccc(Br)cc3)C(=O)N2C1c1ccc(Br)cc1 (stereo not given in full)
The “activity change, negative = inhibition” value of the first is higher: -3.07% for the first, -4.22% for the second.

Going from `CCCCCCC1=Cc2cc(OC)c(OC)cc2C(C2(C(=O)OCC)CCCC2=O)O1` (stereo not given) to `C/C=C/C1Oc2ccc(OC)cc2N2C(=O)C(C)C(OCOC)C12` (stereo not given), the “activity change, negative = inhibition” value rises from -20.5% to 14.6%.

Going from `CC1(C)OC(C(O)(c2cc(C(F)(F)F)cc(C(F)(F)F)c2)c2cc(C(F)(F)F)cc(C(F)(F)F)c2)C(C(O)(c2cc(C(F)(F)F)cc(C(F)(F)F)c2)c2cc(C(F)(F)F)cc(C(F)(F)F)c2)O1` (stereo not given) to `C=C/C1=C/Cc2ccccc2C(C[N+](=O)[O-])C(C(=O)OC)(C(=O)OC)C1` (stereo not given), the “activity change, negative = inhibition” value falls from 3.42% to -7.55%.

First: COC(=O)C/C=C/C(C)C(OCc1cccc(Br)c1)C(C)C(OC)C1CCCCC1 (stereo not given)
Second: COC(=O)NC(c1cccs1)C(C(C)=O)C(=O)OC (stereo not given)
The “activity change, negative = inhibition” value of the first is higher: 23.3% for the first, -4.61% for the second.

target: Cytochrome P450 2C19 (Homo sapiens) (UniProt P33261); assay: qHTS Assay for Inhibitors and Substrates of Cytochrome P450 2C19 (AID 899); conditions: recombinant CYP2C19, luciferin-H EGE luminescence; series mostly up to 11.4 µM; activity, negative = inhibition: at the top concentration
How it was run: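 In 50mM KPO4, the reaction held 5nM enzyme and KM-level (10uM) Luciferin-H EGE; it ran 60 min at 37C after NADPH regeneration and a 10 min compound preincubation. Luminescence values were scaled to 57uM ketoconazole as complete inhibition.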

Cytochrome P450 2C19 (Homo sapiens), sequence (P33261 whole entry, looked up): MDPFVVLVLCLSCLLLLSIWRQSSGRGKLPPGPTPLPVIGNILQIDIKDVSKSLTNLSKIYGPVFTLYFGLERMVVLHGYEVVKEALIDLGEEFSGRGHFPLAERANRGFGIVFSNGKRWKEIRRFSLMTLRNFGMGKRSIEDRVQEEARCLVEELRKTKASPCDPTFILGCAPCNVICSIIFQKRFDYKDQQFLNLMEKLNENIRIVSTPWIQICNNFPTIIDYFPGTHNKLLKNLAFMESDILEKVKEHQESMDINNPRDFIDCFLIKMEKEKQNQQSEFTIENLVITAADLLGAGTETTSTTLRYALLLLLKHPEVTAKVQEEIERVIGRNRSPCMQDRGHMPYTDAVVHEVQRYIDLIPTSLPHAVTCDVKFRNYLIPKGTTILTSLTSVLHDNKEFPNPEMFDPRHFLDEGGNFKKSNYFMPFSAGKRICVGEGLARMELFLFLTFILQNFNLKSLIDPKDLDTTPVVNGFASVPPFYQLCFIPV

First: CCC1OCCC=CC1C (stereo not given)
Second: COC(=O)C1C(C)OC(=O)NC1c1ccccc1 (stereo not given)
The “activity, negative = inhibition” value of the first is higher: 43.2% for the first, -16.9% for the second.

Going from `OCC1OC(c2ccccc2)C=CC1Oc1ccc(C2CCCC2)cc1` (stereo not given) to `Cc1ccc(C#CC2C=CC(Oc3ccc4c(c3)OCO4)C(CO)O2)c(C)c1` (stereo not given), the “activity, negative = inhibition” value rises from -12.5% to -11.9%.

First: CCOP(=O)(CC(C(C)=O)C(O)c1ccccc1)OCC (stereo not given)
Second: COC(=O)NC(/C(C(=O)OC)=C(\C)NCc1ccccc1)c1ccco1 (stereo not given)
The “activity, negative = inhibition” value of the first is higher: 24.3% for the first, -42.6% for the second.

First: CC1CCC2C(=O)N3C(CCC(C)[C@@H]3c3ccc(-c4ccco4)cc3)C(=O)N2C1c1cccc(N2CCCC2=O)c1 (stereo not given in full)
Second: O=C1C=C[C@@H](O)[C@@H]2[C@H]3C(=O)N(c4ccc(F)cc4F)C(=O)[C@@H]3CC[C@@H]12
The “activity, negative = inhibition” value of the first is higher: 54.2% for the first, -43.8% for the second.

First: CCCCCCC1=Cc2cc(OC)c(OC)cc2C(C2(C(=O)OCC)CCCC2=O)O1 (stereo not given)
Second: CCOC(=O)[C@]1(C(/C=C/c2ccco2)NC(=O)OC)CCCC1=O (stereo not given in full)
The “activity, negative = inhibition” value of the first is lower: -33.9% for the first, 40.7% for the second.

Compared with `C/C=C/C1Oc2ccc(OC)cc2N2C(=O)C(C)C(OCOC)C12` (stereo not given), `COC(=O)C/C=C1\c2ccccc2C(OC)C1C` (stereo not given) is higher in “activity, negative = inhibition” value: -0.71% for the first, 34.9% for the second.

Compared with `C=C(C)C(O)C(CC/C=C(\C)C(=O)OCC)OC` (stereo not given), `COC(=O)NC(c1ccc(F)cc1)C(C(C)=O)C(=O)OC` (stereo not given) is higher in “activity, negative = inhibition” value: -59.2% for the first, -33.7% for the second.

Compared with `COC(=O)NC(CC(C)=O)c1ccco1` (stereo not given), `COC(=O)NC(CC(C)=O)c1cccc(C(F)(F)F)c1` (stereo not given) is higher in “activity, negative = inhibition” value: 26.3% for the first, 98.4% for the second.

Compared with `CC1(C)OC(C(O)(c2cc(C(F)(F)F)cc(C(F)(F)F)c2)c2cc(C(F)(F)F)cc(C(F)(F)F)c2)C(C(O)(c2cc(C(F)(F)F)cc(C(F)(F)F)c2)c2cc(C(F)(F)F)cc(C(F)(F)F)c2)O1` (stereo not given), `CC12C=C(/C=C/CCc3ccco3)C(C)(C1)C(CCc1ccco1)CC2=O` (stereo not given) is higher in “activity, negative = inhibition” value: 18.6% for the first, 102% for the second.

Compared with `C#CC(C)OC(=O)c1nnc2c3ccccc3n(COC)c2n1` (stereo not given), `CCC(=O)CC(NC(=O)OC)c1ccc(F)cc1` (stereo not given) is lower in “activity, negative = inhibition” value: 30% for the first, 22.6% for the second.

In the case of `COC(=O)C1=C(C)N(Cc2ccccc2)C2=C(C(C)=O)C[C@@](O)(C(=O)OC)C(=O)N2C1c1ccccc1` (stereo not given in full), the Potency is reported as “inactive”.
In the case of `CCCNC(=O)OC[C@H]1O[C@@H](CCO/N=C\[C@@H](NS(=O)(=O)c2ccc(C)cc2)[C@H](C)/C=C\CC(=O)OC)C=C[C@@H]1Oc1ccc(OC)cc1`, the Potency is reported as 3.16 µM (active).
With `Cc1ccc(OC2C(O)COC2/C=C/C#Cc2ccc(C(C)(C)C)cc2)cc1` (stereo not given) the Potency was “inactive”.
